Among the data in PubChem BioAssay (Tox21) are Potency and outcome values, retold here.

The nature of assay [1]: qHTS assay to identify small molecule antagonists of the estrogen receptor beta (ER-beta) signaling pathway - cell viability counter screen (AID 1259382). Further: nearly all actives have a fitted effect of over 55% in size. Further: potency means the concentration at half of the fitted maximal effect. The procedure, abridged: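 Cells: ER-beta-UAS-bla HEK293T, 2,000/well, 2% CS-FBS, 6 hr settle. Cpd + E2 (1nM final), 16 hr, 37C/5% CO2. Bla FRET substrate 2 hr RT, then CellTiter-Glo 30 min RT, luminescence.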
Assay [2] addresses Estrogen receptor (Homo sapiens) (UniProt P03372). Nature of the assay: qHTS assay to identify small molecule agonists of the estrogen receptor alpha (ER-alpha) signaling pathway in the presence of an antagonist (AID 1259383; calls by dose curve; further: top concentration of the series differs between compounds; nearly all actives have a fitted effect of over 15% in size). In short, it runs like this: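 VM7Luc4E2, endog. ER-alpha + 4×ERE-luc; charcoal-stripped FBS, phenol red-free, 5 d; 24hr plating; +10.0nM ICI-182,780 (final); cpds 15 conc, 22hr, 37C/5% CO2; ONE-Glo luminescence.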
A general note: qHTS replaces the single test concentration by a dilution series.

Assay [3] is described as follows: qHTS assay to identify small molecule agonists or antagonists of the thyroid stimulating hormone receptor (TSHR) signaling pathway - wild type cell line counter screen (AID 1259384; calls by dose curve). In short, it runs like this: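 Wild-type HEK293 cells were plated 18 h at 37 C/5% CO2, pin-dosed with compound plus Ro20-1724 medium, held 30 min at room temperature, then given cAMP-d2 and anti-cAMP-cryptate; fluorescence was read after 1 h. Fifteen concentrations, triplicate.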

The target in assay [4] is Thyrotropin receptor (Homo sapiens) (UniProt P16473). Kind of assay: qHTS assay to identify small molecule antagonists of the thyroid stimulating hormone receptor (TSHR) signaling pathway (AID 1259385; calls by dose curve; further: nearly all actives have a fitted effect of over 20% in size; further: potency means the concentration at half of the fitted maximal effect). The procedure, abridged:
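TSHR-HEK293 cells were plated and held 18 h at 37C/5% CO2, then given compound plus Ro20-1724 and stimulated with TSH at 1.5 ng/mL final. After 30 min at room temperature, cAMP was detected with cAMP-d2/anti-cAMP-cryptate (1 h) by fluorescence.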

Assay [5] can be described thus: qHTS assay to identify small molecule agonists of the estrogen receptor alpha (ER-alpha) signaling pathway in the presence of an antagonist - cell viability counter screen (AID 1259386).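 Further: cells exposed to compounds for 22 h at 37 °C before the viability read; nearly all actives have a fitted effect of over 30% in size.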 Further: potency means the concentration at half of the fitted maximal effect. In short, it runs like this:
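VM7Luc4E2, stripped-serum pre-culture 5 d; 24hr plating; +ICI-182,780 10.0nM final; cpds 15 conc, 22hr, 37C/5% CO2; CellTiter-Fluor added at 21hr, fluorescence 1hr later.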

Assay [6] addresses Progesterone receptor (Homo sapiens) (UniProt P06401). Kind of assay: qHTS assay to identify small molecule agonists of the progesterone receptor (PR) signaling pathway (AID 1346784; calls by dose curve; further: nearly all actives have a fitted effect of over 30% in size). The procedure, abridged:
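Cells (PR-UAS-bla HEK 293T, GripTite) were plated in assay medium containing 2% charcoal-stripped FBS and incubated 6 hr. Test compounds in DMSO were added for 16 hr at 37C. FRET substrate was then loaded for 2 hr at room temperature before fluorescence reading.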

For assay [7] the target is unchanged. Nature of the assay: qHTS assay to identify small molecule antagonists of the progesterone receptor (PR) signaling pathway (AID 1346795; active means well fitted inhibition curve with a large enough effect in the signal ratio in the repeat runs, not every such curve was filed as active; the % refers to the signal ratio; further: potency means the concentration at half of the fitted maximal effect). In short, it runs like this:
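Antagonist mode: compounds tested against 1 nM (final) promegestone stimulation in HEK293T cells expressing PR-UAS-bla reporter, 16 hr at 37C, 5% CO2; beta-lactamase activity detected via B/G FRET substrate after 2 hr at room temperature.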

The nature of assay [8]: qHTS assay to identify small molecule antagonists of the progesterone receptor (PR) signaling pathway - cell viability counter screen (AID 1346798). Further: nearly all actives have a fitted effect of over 50% in size. Further: potency means the concentration at half of the fitted maximal effect. The procedure, abridged:
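Counter screen for cytotoxicity: viability of PR-UAS-bla HEK293T cells was measured with CellTiter-Glo luminescence following 16 hr compound exposure in the presence of R5020.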

A short description of assay [9]: qHTS assay to identify small molecule agonists of the progesterone receptor (PR) signaling pathway - cell viability counter screen (AID 1346799; calls by dose curve; further: nearly all actives have a fitted effect of over 45% in size). The procedure, abridged:
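Cells (PR-UAS-bla HEK293T) are plated at 3,000/well in 2% charcoal-stripped FBS medium, rested 6 hr, dosed and incubated 16 hr at 37C. CellTiter-Glo is then added and luminescence measured after 30 min at room temperature.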

The nature of assay [10]: qHTS assay to identify small molecule antagonists of the TGF-beta/Smad signaling pathway - cell viability counter screen (AID 1346824). Further: nearly all actives have a fitted effect of over 50% in size. In short, it runs like this: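 SBE-bla HEK 293T cells were plated overnight at 37 C, then given compounds in DMSO plus TGF-beta1 (added as 0.25 ng/mL solution) for 5 hr. After the bla read, CellTiter-Glo was added to the same wells and luminescence read after 30 min at room temperature.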

Assay [11] in a line: qHTS assay to identify small molecule agonists of the TGF-beta/Smad signaling pathway - cell viability counter screen (AID 1346829). Further: top concentration of the series differs between compounds; nearly all actives have a fitted effect of over 45% in size. In short, it runs like this:
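HEK 293T SBE-bla line, 5 hr compound exposure at 37 C, multiplexed CellTiter-Glo viability read by luminescence.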

A short description of assay [12]: qHTS assay to identify small molecule agonists of the TGF-beta/Smad signaling pathway (AID 1346859; active means well fitted activation curve with a large enough effect in the signal ratio in the repeat runs, not every such curve was filed as active; the % refers to the signal ratio; further: series mostly up to about 77 µM). In short, it runs like this: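 Reporter line: HEK 293T with stably integrated SBE-controlled beta-lactamase. Compound exposure lasts 5 hr at 37 C and 5% CO2; substrate loading follows for 2 hr at room temperature, with emission read at 460 and 530 nm.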
Assay [13] deals with Thyrotropin-releasing hormone receptor (Homo sapiens) (UniProt P34981). Kind of assay: qHTS assay to identify small molecule antagonists of the thyrotropin-releasing hormone receptor (TRHR) signaling pathway (AID 1346877; active means well fitted inhibition curve with a large enough effect in the repeat runs, not every such curve was filed as active; further: potency means the concentration at half of the fitted maximal effect). The procedure, abridged: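 Intracellular calcium fluorescence, read kinetically every second over 3 min, reports TRH-evoked signalling in HEK293 cells carrying TRHR. Test compounds were added 5 min ahead of a 1 nM TRH challenge.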

For assay [14] the target is unchanged. Nature of the assay: qHTS assay to identify small molecule agonists of the thyrotropin-releasing hormone receptor (TRHR) signaling pathway (AID 1346891; calls by dose curve;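 further: HEK293 cells expressing TRHR with calcium dye readout; series mostly up to about 58 µM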). The procedure, abridged: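 Cells: TRHR-Hek293, seeded and incubated 18 h. Dye loading: 2 h at 37 °C. Compound added from DMSO stock by pin tool. Read-out: kinetic calcium fluorescence over 3 min.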
Assay [15] is described as follows: Human pregnane X receptor (PXR) small molecule agonists, qHTS cell viability counter screen (AID 1346977). Further: nearly all actives have a fitted effect of over 50% in size. Further: potency means the concentration at half of the fitted maximal effect. The procedure, abridged:
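Cytotoxicity counter screen run in the same wells as the PXR luciferase assay, using PXR-Luc HepG2 cells in charcoal-stripped serum medium. Viability: CellTiter-Fluor fluorescence after 24hr compound treatment.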

A short description of assay [16]: Caspase-3/7 induction in HepG2 cells by small molecules, qHTS assay (AID 1346978). Further: nearly all actives have a fitted effect of over 15% in size. Further: potency means the concentration at half of the fitted maximal effect. In short, it runs like this: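 Wild-type HepG2 cells (2,000/well) were settled 5 h at 37 C, 5% CO2, then exposed to compounds in DMSO for 17 h. Caspase-3/7 activity was read by luminescence 30 min after adding Caspase-Glo 3/7 reagent at room temperature.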
A short description of assay [17]: qHTS assay to identify small molecule agonists of the androgen receptor (AR) signaling pathway in the presence of an antagonist - cell viability counter screen (AID 1259379).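 Further: MDA-kb2 human breast cancer cells carrying an MMTV luciferase reporter; series mostly up to about 92 µM; nearly all actives have a fitted effect of over 25% in size.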 In short, it runs like this: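 Cells: MDA-kb2 (MMTV-luc, AR and GR elements), 3,000/well, 5 hr settle. Added: nilutamide 3.0uM final, then compounds (15 conc.). Incubation: 16 hr, 37C, no CO2. Read-out: CellTiter-Fluor, 1 hr, fluorescence.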

A short description of assay [18]: qHTS assay to identify small molecule agonists of the estrogen receptor beta (ER-beta) signaling pathway - cell viability counter screen (AID 1259380). Further: nearly all actives have a fitted effect of over 30% in size. Further: potency means the concentration at half of the fitted maximal effect. In short, it runs like this:
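HEK293T ER-beta-UAS-bla; 2% CS-FBS; 6 hr pre-plate, 16 hr cpd at 37C/5% CO2; LiveBLAzer read first, then CellTiter-Glo 30 min RT, luminescence.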

Assay [19] concerns the target Androgen receptor (Homo sapiens) (UniProt P10275). Kind of assay: qHTS assay to identify small molecule agonists of the androgen receptor (AR) signaling pathway in the presence of an antagonist (AID 1259381; calls by dose curve; further: nearly all actives have a fitted effect of over 15% in size). The procedure, abridged: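 MDA-kb2 cells, 3,000/well, rested 5hr at 37C/0% CO2 → nilutamide 3.0uM final or buffer → compounds, 15 conc. → 16hr at 37C → ONE-Glo, 30min RT → luminescence.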

Inconclusive results are not listed. Activity calls are given as the source filed them. Unless noted, the call rests on the fitted dose curve; in most records, active means well fitted curve in the direction sought with a large enough effect in the repeat runs; inconclusive means weak or mixed curves; inactive means no such curve, though single readings can be large; an effect the other way counts as inactive or inconclusive.

Chain of Thyrotropin-releasing hormone receptor (Homo sapiens) (P34981 whole entry, looked up): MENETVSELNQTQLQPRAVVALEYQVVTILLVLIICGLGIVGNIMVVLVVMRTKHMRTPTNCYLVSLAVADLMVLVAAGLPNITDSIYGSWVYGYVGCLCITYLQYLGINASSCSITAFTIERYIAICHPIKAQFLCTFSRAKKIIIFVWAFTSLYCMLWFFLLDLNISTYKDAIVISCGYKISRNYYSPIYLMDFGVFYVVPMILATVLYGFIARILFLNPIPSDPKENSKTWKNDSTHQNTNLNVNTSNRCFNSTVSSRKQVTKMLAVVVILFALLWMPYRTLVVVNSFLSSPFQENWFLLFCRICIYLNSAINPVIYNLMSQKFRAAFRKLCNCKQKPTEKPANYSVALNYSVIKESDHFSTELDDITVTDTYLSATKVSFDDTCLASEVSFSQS
Chain of Androgen receptor (Homo sapiens) (P10275 whole entry, looked up): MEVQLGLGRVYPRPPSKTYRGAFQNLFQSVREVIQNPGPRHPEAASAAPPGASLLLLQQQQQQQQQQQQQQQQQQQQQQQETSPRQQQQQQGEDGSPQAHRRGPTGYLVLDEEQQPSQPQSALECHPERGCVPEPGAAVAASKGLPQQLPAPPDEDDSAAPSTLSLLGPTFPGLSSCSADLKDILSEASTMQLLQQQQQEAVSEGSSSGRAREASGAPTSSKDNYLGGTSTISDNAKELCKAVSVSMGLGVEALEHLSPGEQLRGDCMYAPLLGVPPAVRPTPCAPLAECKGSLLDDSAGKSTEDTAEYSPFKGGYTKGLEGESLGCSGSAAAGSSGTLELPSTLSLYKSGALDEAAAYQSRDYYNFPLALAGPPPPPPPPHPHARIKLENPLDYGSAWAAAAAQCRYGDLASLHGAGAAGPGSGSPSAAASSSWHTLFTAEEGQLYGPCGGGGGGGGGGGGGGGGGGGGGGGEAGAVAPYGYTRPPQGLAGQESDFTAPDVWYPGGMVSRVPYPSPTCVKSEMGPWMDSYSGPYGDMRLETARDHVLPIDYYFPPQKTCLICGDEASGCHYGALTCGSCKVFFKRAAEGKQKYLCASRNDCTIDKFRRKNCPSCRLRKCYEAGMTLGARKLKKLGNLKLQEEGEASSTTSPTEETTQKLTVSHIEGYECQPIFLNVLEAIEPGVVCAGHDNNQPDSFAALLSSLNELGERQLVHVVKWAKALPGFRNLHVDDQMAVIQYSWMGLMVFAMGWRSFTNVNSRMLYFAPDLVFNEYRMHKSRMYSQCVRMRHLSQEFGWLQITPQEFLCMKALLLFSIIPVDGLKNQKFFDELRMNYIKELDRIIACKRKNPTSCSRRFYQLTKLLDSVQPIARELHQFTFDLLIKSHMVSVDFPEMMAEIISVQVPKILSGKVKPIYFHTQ
Chain of Progesterone receptor (Homo sapiens) (P06401 whole entry, looked up): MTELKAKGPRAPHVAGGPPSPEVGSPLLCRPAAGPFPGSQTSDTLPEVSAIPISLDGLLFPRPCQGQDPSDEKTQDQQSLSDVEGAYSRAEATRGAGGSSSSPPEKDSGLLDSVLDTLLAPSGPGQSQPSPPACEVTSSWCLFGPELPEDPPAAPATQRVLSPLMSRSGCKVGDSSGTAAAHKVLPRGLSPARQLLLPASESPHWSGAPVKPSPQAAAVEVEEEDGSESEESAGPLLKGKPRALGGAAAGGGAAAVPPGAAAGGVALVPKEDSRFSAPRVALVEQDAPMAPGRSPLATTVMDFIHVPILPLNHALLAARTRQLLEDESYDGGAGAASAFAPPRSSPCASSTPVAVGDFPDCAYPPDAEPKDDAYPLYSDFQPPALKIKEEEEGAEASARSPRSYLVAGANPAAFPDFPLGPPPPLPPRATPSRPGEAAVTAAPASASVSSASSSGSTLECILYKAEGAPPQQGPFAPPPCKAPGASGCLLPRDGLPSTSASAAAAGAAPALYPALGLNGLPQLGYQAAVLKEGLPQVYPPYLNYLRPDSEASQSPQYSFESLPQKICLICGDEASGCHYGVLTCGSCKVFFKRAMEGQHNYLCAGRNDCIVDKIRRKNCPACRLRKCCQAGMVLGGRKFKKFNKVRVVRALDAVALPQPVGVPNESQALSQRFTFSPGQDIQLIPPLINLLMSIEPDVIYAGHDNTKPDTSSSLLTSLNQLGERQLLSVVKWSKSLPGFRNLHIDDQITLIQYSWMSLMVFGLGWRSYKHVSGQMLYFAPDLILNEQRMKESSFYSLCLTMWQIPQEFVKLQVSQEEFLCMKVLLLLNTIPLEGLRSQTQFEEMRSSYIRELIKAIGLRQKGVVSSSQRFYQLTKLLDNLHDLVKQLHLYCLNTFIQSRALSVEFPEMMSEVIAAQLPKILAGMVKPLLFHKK
Chain of Estrogen receptor (Homo sapiens) (P03372 whole entry, looked up): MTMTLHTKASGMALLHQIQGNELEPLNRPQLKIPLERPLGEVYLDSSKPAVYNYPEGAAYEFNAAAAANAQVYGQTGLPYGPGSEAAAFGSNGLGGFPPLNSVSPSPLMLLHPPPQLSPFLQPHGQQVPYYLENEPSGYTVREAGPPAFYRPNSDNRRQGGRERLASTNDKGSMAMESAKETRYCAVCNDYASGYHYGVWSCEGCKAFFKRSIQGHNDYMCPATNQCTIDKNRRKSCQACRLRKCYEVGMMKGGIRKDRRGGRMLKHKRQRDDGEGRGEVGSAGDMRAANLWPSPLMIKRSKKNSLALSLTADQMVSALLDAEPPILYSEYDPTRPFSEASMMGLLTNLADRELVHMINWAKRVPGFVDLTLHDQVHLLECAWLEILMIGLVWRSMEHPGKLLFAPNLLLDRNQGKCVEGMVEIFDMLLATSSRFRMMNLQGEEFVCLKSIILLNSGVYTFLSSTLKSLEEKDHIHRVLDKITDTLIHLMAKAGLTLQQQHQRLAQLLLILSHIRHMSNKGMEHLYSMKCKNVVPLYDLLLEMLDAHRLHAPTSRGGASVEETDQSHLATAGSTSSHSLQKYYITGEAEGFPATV
Chain of Thyrotropin receptor (Homo sapiens) (P16473 whole entry, looked up): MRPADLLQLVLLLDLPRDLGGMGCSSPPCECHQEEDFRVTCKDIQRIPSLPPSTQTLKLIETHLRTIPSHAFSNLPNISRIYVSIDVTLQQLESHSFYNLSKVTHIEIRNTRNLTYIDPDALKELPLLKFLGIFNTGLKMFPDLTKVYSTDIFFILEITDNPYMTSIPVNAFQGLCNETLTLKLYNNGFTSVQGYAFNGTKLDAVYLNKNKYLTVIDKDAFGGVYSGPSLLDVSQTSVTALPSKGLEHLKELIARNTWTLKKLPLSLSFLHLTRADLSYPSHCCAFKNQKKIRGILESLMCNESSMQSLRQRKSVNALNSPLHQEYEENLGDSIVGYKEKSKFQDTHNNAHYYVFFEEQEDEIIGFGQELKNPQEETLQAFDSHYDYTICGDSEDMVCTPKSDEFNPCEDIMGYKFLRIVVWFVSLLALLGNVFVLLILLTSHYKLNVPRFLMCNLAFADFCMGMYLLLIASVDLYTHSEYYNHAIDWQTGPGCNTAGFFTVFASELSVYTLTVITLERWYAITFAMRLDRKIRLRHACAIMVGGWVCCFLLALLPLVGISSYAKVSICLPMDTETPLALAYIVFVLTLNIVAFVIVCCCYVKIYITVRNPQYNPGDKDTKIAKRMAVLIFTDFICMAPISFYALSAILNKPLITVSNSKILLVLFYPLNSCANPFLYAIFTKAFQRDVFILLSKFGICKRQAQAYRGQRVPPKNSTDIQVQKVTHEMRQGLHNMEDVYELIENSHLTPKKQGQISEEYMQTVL

Consider `BrC(Br)C(Br)(Br)Br`, for which the Potency entry in assay [1], in [2], in assay [4], in [5], in [6] and in assay [7] was “inactive” each time. For the same compound, the Potency entry in assay [8], in assay [9], in [10], in [11], in assay [14] and in assay [15] was “inactive” each time. In addition, the Potency result in [16] was “inactive”. In addition, the call in assay [3] and in [12] was inactive. Further, in [13], the Potency was 34 µM (active).

Consider `Nc1ccc(Sc2ccc(N)cc2)cc1`, for which the Potency entry in assay [17], in assay [2], in assay [4], in assay [5], in assay [11] and in assay [14] was “inactive” each time. Moreover, the Potency result in assay [16] is “inactive”. Also, the outcome in [12] was inactive.

Regarding `Clc1ccc(CSC(Cn2ccnc2)c2ccc(Cl)cc2Cl)cc1` (stereo not drawn), the Potency in assay [18] was 13.3 µM (active); in [1], 13.3 µM (active); in assay [8], 6.68 µM (active). Moreover, the result in assay [3] and in [12] was inactive. The Potency result in assay [10], in assay [11], in assay [13], in assay [14] and in assay [16] was “inactive” in each case.

As to `CN(C)[C@@H]1C(=O)C(C(N)=O)=C(O)[C@@]2(O)C(=O)C3=C(O)c4c(O)ccc(Cl)c4[C@@](C)(O)[C@H]3C[C@@H]12`, the Potency result in assay [17], in [1], in assay [5], in assay [8], in assay [10] and in assay [11] was “inactive” in each case. The Potency entry in assay [13], in assay [14] and in assay [16] was “inactive” each time. For the same compound, the compound was called inactive in [3].

As for `Nc1ccc(Cc2ccc(N)c(Cl)c2)cc1Cl`, the results for the Potency in [18], in assay [1] and in assay [7] were 18.7 µM (active), 46.9 µM (active) and 13.2 µM (active), respectively. The Potency result in assay [2], in [4], in [10], in assay [11], in assay [14] and in assay [16] was “inactive” throughout. Moreover, the result in [3] and in assay [12] was inactive.

In the case of `CC(=O)/C=C/c1ccc2c(c1)OCO2`, the Potency result in [18], in assay [19], in [1], in assay [4], in [5] and in [6] was “inactive” each time. Also, the Potency result in assay [10], in [11] and in assay [16] was “inactive” throughout. Moreover, the result in assay [12] was inactive.

In the case of `c1ccc2cc3c(cc2c1)-c1cccc2cccc-3c12`, the Potency entry in assay [18], in assay [19], in assay [1], in [2], in [4] and in assay [8] was “inactive” each time. Moreover, the Potency result in assay [9], in assay [10], in assay [11] and in assay [15] was “inactive” throughout. In addition, the result in assay [3] was inactive. Besides, in assay [16], the Potency was 7.59 µM (active).

With `CC(C)[C@H](C(=O)O[C@H](C#N)c1cccc(Oc2ccccc2)c1)c1ccc(Cl)cc1`, the Potency entry in [17], in [1], in assay [4], in [5], in assay [10] and in assay [15] was “inactive” in each case. The Potency result in assay [16] was “inactive”. In addition, the outcome in assay [12] was inactive.

Turning to `CC(C)CC(C)Nc1ccc(Nc2ccccc2)cc1` (stereo not drawn), the Potency in assay [18] is 67.4 µM (active); in assay [5], 60.1 µM (active); in assay [7], 47.7 µM (active); in [15], 53.5 µM (active). Besides, the Potency result in assay [2], in assay [4], in [14] and in assay [16] was “inactive” throughout. Further, the compound was classed as inactive in assay [12].

As to `CCCCN(CCCC)C(=S)[S-].CCCCN(CCCC)C(=S)[S-].[Zn+2]`, the Potency in assay [18] was 13.7 µM (active); in assay [1], 30.6 µM (active); in assay [5], 24.3 µM (active); in assay [7], 12.2 µM (active); in assay [8], 43.2 µM (active); in assay [15], 13.7 µM (active). The Potency result in assay [2], in [10], in assay [11] and in assay [16] was “inactive” each time. Further, the call in assay [12] was inactive.

For the compound `O=c1[nH]c2ccccc2n1CCCN1CCC(n2c(=O)[nH]c3cc(Cl)ccc32)CC1`, the Potency is 9.44 µM (active) in [18], 29.8 µM (active) in [4] and 26.6 µM (active) in assay [15]. Also, the compound was classed as inactive in assay [3] and in [12]. In addition, the Potency result in assay [6], in assay [10] and in [11] was “inactive” each time.

As to `COP(=O)(OC)SCn1c(=O)oc2cc(Cl)cnc21`, the Potency result in [19], in assay [1], in assay [2], in [5], in [6] and in assay [7] was “inactive” each time. The Potency result in assay [8], in assay [9], in [10], in [11] and in assay [16] was “inactive” in each case. In addition, in [12], the compound was classed as inactive. Further, the Potency in assay [15] is 30.6 µM (active).

Turning to `O=[N+]([O-])c1c2ccccc2cc2ccccc12`, the outcome in assay [3] was inactive. In addition, the Potency in assay [8] was 27 µM (active). Moreover, the Potency entry in assay [10], in [11], in assay [13], in assay [14] and in [16] was “inactive” in each case.
